Data from the supplement of paper PMC6555819.

Columns and labels:
Experiment in all cases: PBM binding z-score (relative to random genomic background probes); higher = stronger binding; sequences stand for … in GC…GCGATTGACAGCGTAGAATGAAGG
[1] = system: PPARg:RXRa DBDmut IVT, anti-RXR (DBD mutation: RXRa K156A/R161A, NR concentration 270 nM, RXRa partner concentration 90 nM)
Outline: (§1)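 For binding z-scores, the reference was random background probes on custom Agilent 4×180K protein-binding microarrays. These arrays were incubated 1 h with ligand-free nuclear receptor dimers in PBS pH 7.4, 2% milk, 0.02% Triton X-100, 1 mM DTT, 0.2 mg/mL BSA and 0.4 mg/ml salmon testes DNA. Fluorescence was scanned after antibody detection of each partner (one per run) and regression-normalized.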

[2] = system: PPARg:RXRa IVT, anti-PPARg (NR concentration 270 nM, RXRa partner concentration 90 nM)
Outline: as §1

[3] = system: PPARg DBDmut:RXRa IVT, anti-PPARg (DBD mutation: PPARg1 K132A/R137A, NR concentration 270 nM, RXRa partner concentration 90 nM)
Outline: as §1

[4] = system: PPARg DBDmut IVT, anti-PPARg (DBD mutation: PPARg1 K132A/R137A, NR concentration 270 nM)
Outline: as §1

[5] = system: PPARg homodimer (NR concentration 180 nM)
Outline: as §1

[6] = system: PXR:RXRa (NR concentration 270 nM, RXRa partner concentration 90 nM)
Outline: as §1

[7] = system: PXR homodimer (NR concentration 270 nM)
Outline: as §1

[8] = system: RARa:RXR (NR concentration 270 nM, RXRa partner concentration 90 nM)
Outline: as §1

[9] = system: RARa homodimer (NR concentration 270 nM)
Outline: as §1

[10] = system: RARb:RXRa (NR concentration 270 nM, RXRa partner concentration 90 nM)
Outline: as §1

[11] = system: RARb homodimer (NR concentration 270 nM)
Outline: as §1

[12] = system: RARg:RXRa (NR concentration 270 nM, RXRa partner concentration 90 nM)
Outline: as §1

[13] = system: RARg homodimer (NR concentration 270 nM)
Outline: as §1

[14] = system: RXRa DBDmut IVT, anti-RXR (DBD mutation: RXRa K156A/R161A, NR concentration 90 nM)
Outline: as §1

[15] = system: RXRa homodimer (NR concentration 180 nM)
Outline: as §1

[16] = system: THRa:RXRa (NR concentration 90 nM, RXRa partner concentration 90 nM)
Outline: as §1

[17] = system: THRa homodimer (NR concentration 90 nM)
Outline: as §1

[18] = system: VDR homodimer (NR concentration 270 nM)
Outline: as §1

Row | Sequence | PBM binding z-score [1] | PBM binding z-score [2] | PBM binding z-score [3] | PBM binding z-score [4] | PBM binding z-score [5] | PBM binding z-score [6] | PBM binding z-score [7] | PBM binding z-score [8] | PBM binding z-score [9] | PBM binding z-score [10] | PBM binding z-score [11] | PBM binding z-score [12] | PBM binding z-score [13] | PBM binding z-score [14] | PBM binding z-score [15] | PBM binding z-score [16] | PBM binding z-score [17] | PBM binding z-score [18]
1 | CGTCGAAGGTCATAGGAGGTCAGTGAAGACAGAT | 3.11 | 4.45 | -0.37 | -0.169 | 4.08 | 6.79 | 3.47 | 5.95 | 2.11 | 5.41 | 5.29 | 6.92 | 7.53 | 3 | 6.64 | 5.27 | 1.39 | 3.45
2 | AGAATGAGATTATTAAGATCAGGGAATTGCGGTC | -0.986 | 0.00075 | 0.944 | 0.0181 | -0.475 | -0.605 | -0.339 | -0.5 | 0.637 | -0.639 | -0.433 | -0.202 | 0.0706 | -0.35 | -0.434 | -0.315 | -0.66 | -0.308
3 | GCGACTTGGGCAAAGCAGGTTACCATAAGGTTGG | -0.00446 | -0.245 | -0.728 | -1.56 | -0.641 | -0.189 | -0.923 | 0.287 | -1.35 | -0.0319 | -0.0673 | -0.0478 | -0.407 | -0.506 | 0.218 | 1.39 | -0.348 | -0.774
4 | AGTCAACGTTCAGGACGAGGTAACGTAAAGCACG | -0.667 | -0.129 | -0.279 | -0.261 | -0.431 | -0.527 | -0.514 | 0.104 | -0.202 | 0.548 | -0.0275 | 0.297 | 0.412 | -0.658 | 0.0619 | 2.08 | 1.42 | -0.0352
5 | ACTACAGGGTCATCGTAGGCCAGAGTACGCACAG | 1.66 | 3.47 | 2.18 | 1.55 | 1.49 | 4.76 | 0.458 | 4.67 | 0.217 | 4.45 | 3.45 | 5.52 | 5.09 | 3.26 | 5.9 | 4.64 | 1.27 | 3.36
6 | CCTAGTTGGTCAAGGTCATACACGCTATAGGTAC | 2.28 | 3.11 | 0.777 | 1.26 | 3.11 | 4.21 | 3.04 | 4.33 | 2.79 | 4.04 | 4.18 | 4.12 | 4.33 | 2.53 | 4.46 | 4.03 | 3.75 | 4.48
7 | CATCAAAGTTCAAGGTAACGTAACAGAAAGCAGC | 0.753 | 1.84 | 1.29 | 1.96 | 2.92 | 4.19 | 2.76 | 3.44 | 2.21 | 5.31 | 3.8 | 5.15 | 5.74 | 4.51 | 4.38 | 3.04 | 1.39 | 3.49
8 | CGTCAAAGTTCAAGGTAACGCAACAGAAAGCAGC | 0.947 | 2.53 | 0.438 | 0.38 | 3.41 | 4.06 | 3.14 | 3.59 | 1.14 | 5.15 | 3.59 | 5.16 | 6.13 | 4.31 | 4.24 | 2.97 | 1 | 3.74
9 | TCATATATGTAAAGGTGAAAGTCGAACGATATGA | 1.83 | 1.99 | 1.26 | 0.868 | 0.62 | 0.981 | -0.319 | 1.78 | 0.741 | 1.96 | 1.45 | 1.45 | 1.16 | 0.622 | 2.19 | 1.19 | -0.594 | 0.112
10 | CCTAGTTGGTCAGGAGGTCACACAGCGGATATGA | 1.92 | 3.62 | 0.997 | 0.401 | 5.93 | 4.51 | 2.55 | 5.39 | 3.77 | 3.81 | 4.13 | 5.36 | 4.51 | 1.06 | 4.73 | 3.66 | 2.76 | 3.13
11 | CCTAGTTGGTCAGTAGGTCACACACCGGATATGA | 4.79 | 5.74 | 0.241 | 0.396 | 3.06 | 1.68 | 0.364 | 2.76 | 2.47 | 2.91 | 3.59 | 3.58 | 3.25 | 0.459 | 2.79 | 2.1 | 1.32 | 1.29
12 | CCTATTAGTTGACCATAAGAGCAACCGAAGCTCG | 0.641 | 0.0362 | 0.382 | 0.759 | 2.08 | 0.627 | 0.992 | 0.532 | 2.97 | 0.667 | 0.851 | 0.678 | 0.927 | 0.811 | 0.6 | 0.468 | 0.721 | 1.03
13 | TGTACAGGGTCAAAGGCCAGAGTACGAATGTCGA | 2.29 | 5.22 | 1.24 | 1.55 | 1.87 | 4.52 | -0.0944 | 6.38 | 0.38 | 4.42 | 3.31 | 5.52 | 4.74 | 2.86 | 6.85 | 3.43 | 0.326 | 2.65
14 | ACTTACGGGTCAACGAGGTTATAGCCCGCGTATA | 3.54 | 3.99 | 0.579 | 0.364 | 2.12 | 5.03 | 2.93 | 4.97 | -0.101 | 4.03 | 3.68 | 5.54 | 4.99 | 2.37 | 6.11 | 3.97 | 1.14 | 3.48
15 | CCTCCAAGGTCAAAGGTCAGTGAAGAGATGACGG | 3.51 | 5.62 | 0.87 | -0.101 | 3.71 | 6.78 | 2.06 | 8.62 | 3.07 | 6.03 | 5.51 | 8.61 | 7.7 | 3.97 | 10 | 4.65 | 2.63 | 3.92
